Bioassay records from PubChem.
Hits are enriched below; roughly 2.8% of the tested compounds scored in any of these assays.
MITF TRPM1 inh: inhibitors of MITF-dependent TRPM1 promoter reporter, primary screen, cell-based, SK-MEL-5, single point, luciferase | 0.83% of 330,000 active | inhibition, % at 12.5 µM | SK-MEL-5 TRPM1 promoter luciferase, 24 h | AID 488899, 2010;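 active = mean inhibition across replicates of 60% or more, whatever share of single replicates reaches that level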
Shn3 inh set2: reduction of Shn3 3'UTR firefly luciferase signal, primary screen, Schnurri-3 inhibitor project, cell-based, Clone20 osteoblasts, set 2 | inhibition, % at 12.5 µM | Clone20 osteoblast Shn3 3'UTR firefly luciferase, 24 h | 0.52% of 360,000 active | AID 588674, 2011;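 active = mean inhibition of at least 75% with every replicate also reaching 75%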;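 also: 0% = median of neutral control wells and 100% = pilot-screen positive control compound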
Peg3 promoter: Peg3 promoter-driven luciferase inhibitors, primary screen, cell-based, HeLa, luciferase luminescence; inhibition, % at 20 µM; HeLa PEG-Prom luciferase reporter, overnight; 1.7% of 360,000 active;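 active = inhibition of at least 50% at 20 µM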
PAX8 inh HTS: inhibitors of PAX8-driven TPO luciferase reporter, primary screen, RMG-I cells, single concentration | SteadyGlo, 24 h | inhibition, % at 12.6 µM | 1.2% of 360,000 active | AID 652154, 2013;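 active = mean replicate inhibition at least 60% with every replicate also reaching 60%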;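 also: luciferase light reporting Pax8 driven TPO promoter activity; plate controls were median of neutral control wells for no effect and mitoxantrone controls for full effect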
HIF-2a inh: HIF-2a reporter inhibitors, primary screen, luminescence, 786-0 RCC cells; 786-0 RCC cells HIF-2a reporter, luciferase luminescence, overnight; inhibition, % at 18.8 µM; 0.72% of 360,000 active;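 active = inhibition of the luminescence signal of 40% or more relative to plate controls, in a single-dose primary screen at 18.75 µM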
EBV LMP1 NFkB: EBV LMP1-driven NF-kappaB luciferase reporter inhibitors, primary screen, cell-based, luminescence, single point; inhibition, % at 12.5 µM; LMP1-induced NF-kappaB luciferase reporter cells; 0.69% of 350,000 active; AID 504558, 2011; in the data active = inhibition above about 41%;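 also: 0% = neutral control wells and 100% = reference inhibitor control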
Mdm2-MdmX confirm: retested Mdm2-MdmX interaction blockers, confirmation, cell-based, luminescence, single concentration, set 2; shares compounds with HIF-2a inh; SaOS-2 split-luciferase Mdm2/MdmX complementation; inhibition, % at 8 µM; 99% of 740 active;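 active = mean inhibition of the luminescence signal across two replicates at or above 26 percent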
HIF-2a inh conf: HIF-2a reporter inhibitor retest, confirmation, luminescence, 786-0 RCC cells | shares compounds with HIF-2a inh | HIF-2a luciferase reporter luminescence, overnight | inhibition, % at 18.8 µM | 56% of 1,800 active;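 active = mean inhibition across four replicates of at least 40 percent at the single tested concentration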
HIF-1a counter: HIF-1a luciferase reporter signal reduction – MiaPaCa-2 cells, single concentration, counter-screen for HIF-2a inhibitor project, confirmation | shares compounds with HIF-2a inh | MiaPaCa-2 HIF-1a luciferase reporter, desferoxamine, overnight | inhibition, % at 18.8 µM | 72% of 1,800 active;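 active = mean inhibition of the reporter signal across four replicates at the single tested dose of 50% or more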
The depositor's hits bear a star; . = no result shown.

SMILES | MITF TRPM1 inh | Shn3 inh set2 | Peg3 promoter | PAX8 inh HTS | HIF-2a inh | EBV LMP1 NFkB | HIF-2a inh conf | HIF-1a counter | others
Cc1sc2nc(C3CC3)nc(SCC(=O)N3CCCc4ccccc43)c2c1C | . | . | . | -12.0 | . | . | . | .
COc1cc(NCCCC(C)N)c2ncccc2c1 (stereo not given) | 9.2 | -3.7 | 44.7 | . | 83.8* | 3.2 | 18.9 | 90.1*
CC(C)Cc1ccc(CN2CCCC(NC(=O)CCN3CCCCC3=O)C2)cc1 (stereo not given) | 3.6 | 15.4 | -18.4 | 1.4 | -2.0 | 4.7 | . | .
O=C(Nc1nc(-c2ccc(-c3ccccc3)cc2)cs1)c1cc([N+](=O)[O-])ccc1N1CCOCC1 | . | 6.3 | 0.1 | -7.9 | 62.0* | 1.7 | -78.1 | -7.2
N#Cc1ccc(CSc2nnc(-c3c[nH]c4ccccc34)n2-c2ccccc2)cc1 | -4.8 | -0.7 | 18.8 | 52.8 | 46.6* | -1.6 | 30.4 | 70.6*
COc1ccc(C(=O)/C=C/C(=O)N(CC(=O)NC2CCCCC2)Cc2ccccc2OC)c(O)c1 | 102.7* | -2.6 | 103.9* | 3.3 | 81.1* | 16.0 | 89.5* | 105.4*
C[C@@H]1CCCCO[C@@H](CN(C)C(=O)Nc2cccc3ccccc23)[C@@H](C)CN([C@H](C)CO)C(=O)c2cc(N(C)C)ccc2O1 | . | . | . | 5.1 | . | . | . | .
O=C(CN1C(=O)c2ccccc2S1(=O)=O)c1ccccc1Cl | 77.6* | 63.0 | 41.2 | 89.8* | 48.4* | 67.3* | 75.5* | 67.8*
CCN1CCN(C(=S)c2ccc(-c3ccccc3)cc2)CC1 | 4.7 | 37.4 | 21.9 | 12.6 | 80.0* | 0.6 | 95.2* | 77.6*
COc1ccc(C(=O)/C=C2/C(=O)Nc3ccccc32)c(OC)c1 | 46.0 | 53.3 | 103.0* | 30.1 | 90.6* | 14.0 | 63.5* | 88.0*
O=C(NCC[C@@H]1CC[C@H](NS(=O)(=O)c2ccccc2)[C@H](CO)O1)c1ccc2c(c1)OCO2 | . | . | . | -7.7 | . | . | . | .
CN1CCN(C(=O)C[C@H]2CC[C@@H]3[C@H](COC[C@H](O)CN3C(=O)Cc3ccccc3)O2)CC1 | . | . | . | 3.0 | . | . | . | .
Cc1ccc(NC(=O)c2cc(C)nc3ccccc23)cc1 | -6.3 | -2.1 | 12.2 | 28.9 | -13.7 | -9.9 | . | .
C[C@@H]1CCCCO[C@@H](CN(C)Cc2ccncc2)[C@H](C)CN([C@H](C)CO)C(=O)c2cc(NC(=O)c3ccncc3)ccc2O1 | . | . | . | -9.2 | . | . | . | .
C=CCOc1ccccc1C(=O)/C=C1/C(=O)Nc2ccccc21 | 7.0 | 64.0 | 75.6* | 0.3 | 79.7* | 5.2 | 32.0 | 54.9*
O=C(Nc1ccccc1F)N1C[C@H]2[C@@H](c3ccccc31)[C@H](CO)N2C(=O)c1ccc(F)cc1 | . | . | . | -37.7 | . | . | . | .
C[C@H]1CN([C@@H](C)CO)C(=O)c2cccc(NC(=O)C3CCOCC3)c2O[C@H]1CN(C)Cc1ccncc1 | . | . | . | -17.9 | . | . | . | .
CO[C@@H]1CN(C)C(=O)c2ccc(NC(=O)c3ccc(F)cc3)cc2OC[C@@H](C)N(C(=O)c2ccc(F)cc2)C[C@H]1C | . | . | . | -16.0 | . | . | . | .
CCCn1c(C)cc(C(=O)COC(=O)c2ccc[nH]c2=O)c1C | 10.7 | -0.4 | -5.7 | -15.0 | 42.1* | 47.6* | 35.7 | 14.1
Cc1cccc(C(=O)Nc2ccc(C(=O)/C=C/c3ccncc3)cc2)c1 | 54.8 | 84.7 | 102.0* | 23.5 | 87.9* | 38.3 | -77.5 | 105.3*
COc1cc2c3nnc(-c4ccc(F)cc4)c-3cn(Cc3cccc(F)c3)c2cc1OC | 75.3* | -7.6 | 95.8* | . | 27.0 | -5.4 | . | . | Mdm2-MdmX confirm=103.2*
